Hits are enriched below; roughly 14% of the tested compounds scored in any of these assays.
Pf growth 96h: P. falciparum growth inhibition at 96 hours | Potency, µM (series often up to 28.7 µM), inactives show at the top dose activity change, negative = inhibition, hits mostly inhibitors | 320,000 compounds, 6.9% hits | AID 504834 | P. falciparum luciferase reporter growth, 96 h; also: potency is read from the fitted curve at half-maximal effect
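Erythrocytes infected with luciferase-expressing P. falciparum were dispensed at 2% hematocrit and 0.05% parasitemia (final), then incubated with compounds 96 hours at 37 C in 5% CO2. Luminescence after detection reagent addition reported growth.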
MARV entry inh: Marburg virus entry inhibition. Marburg virus pseudotyped entry inhibition, cell reporter. Potency, µM (doses to about 37.8 µM), inactives show at the highest dose activity change, negative = inhibition, hits mostly inhibitors. 300,000 compounds, 1.8% hits; calls by dose curve; tested in HEK293 cells; also: potency is read from the fitted curve at half-maximal effect
HCMV antiviral: human cytomegalovirus inhibition; HFF cells, HCMV-luciferase reporter, 72 h; stronger effect = lower value; activity change, negative = inhibition, % at 57.5 µM; 410,000 compounds, 4.5% hits; in the data active = activity change below about -60%; inconclusive = no clear call, values can overlap the other calls; inactive = above about -39%
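Screen run at 2 compound doses on HFFs infected with reporter HCMV, MOI 1 PFU/cell. Luciferase activity from cell lysates at 72 h post infection gave inhibition relative to buffer-only and Salinomycin wells.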
Pf growth 48h: P. falciparum growth inhibition at 48 hours (one generation). P. falciparum luciferase growth in erythrocytes, 48 h. Potency, µM (highest dose often 28.7 µM), without a hit: at the highest dose activity change, negative = inhibition, usual class: inhibitors. 310,000 compounds, 5.9% hits. AID 504832; also: potency is read from the fitted curve at half-maximal effect
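In quantitative HTS format, infected erythrocytes bearing luciferase-reporter parasites were treated for a single generation at 37 C. Luminescence after adding detection reagent served as the growth measure.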
LASV entry inh: blocks Lassa virus binding to or entry into cells; Lassa virus pseudotype entry inhibition, cell reporter; Potency, µM (highest dose often 37.9 µM), without a hit: at the top dose activity change, negative = inhibition, actives largely listed as inhibitors; 300,000 compounds, 1.2% hits; calls by dose curve; tested in HEK293 cells; also: potency is read from the fitted curve at half-maximal effect; nearly all actives have a fitted effect of over 50% in size
HCV inh: inhibitors of hepatitis C virus infection; Huh7.5.1 HCVcc-Cre infection, luciferase reporter, 44 h; Potency, µM (highest dose often 41.8 µM), for the others: at the top dose activity change, negative = inhibition, hits mostly inhibitors; 340,000 compounds, 3.4% hits; also: potency is read from the fitted curve at half-maximal effect
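Infectious HCV cell culture screen: compound-treated cells (1,000/well, pre-plated 4 h) are infected with HCVcc-Cre at roughly 0.5 moi and grown 44 h. Infection is quantified by luciferase signal after 15 min substrate incubation at room temperature.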
Numbers without * were called inactive; ? = inconclusive; nt = no result shown; [ ] = remark or other dose. Unless noted, calls follow the shape of the dose curve; as a rule, active = well fitted inhibition curve with a large enough effect; inconclusive = small, poorly fitted or top-dose-only effect, or another doubt; inactive = no such curve, though single readings can be large or run the other way. % is scaled to controls: 0 for no effect and ±100 for the full control effect.

SMILES | Pf growth 96h | MARV entry inh | HCMV antiviral | Pf growth 48h | LASV entry inh | HCV inh
O=c1[nH]c(N2CCN(Cc3ccccc3)CC2)nc2c1CCC2 | 0% | -5%[46.1 µM] | 2 | 14% | -11% | 13%
CC(=O)c1c(C)[nH]c(C(=O)OCC(=O)Nc2cc(C(F)(F)F)ccc2N2CCOCC2)c1C | 4% | ? | -15 | ? | 22µM* | -21%
COc1ccc(-c2cc(C(=O)N3CC(C)CC(C)C3)c3ccccc3n2)cc1OC (stereo not drawn) | 10µM* | -19% | -5 | ? | -17% | ?
OC(c1ccccc1)(C1CCCCC1)C(CN1CCOCC1)c1ccccc1 (stereo not drawn) | 2% | ? | -39 | 2.9µM* | -8%[46.1 µM] | ?
CC1=C2CCC[C@]3(C)CCOC23C=CC1=O (stereo partly drawn) | nt | nt | -1 | nt | nt | nt
Oc1ccc(-c2cnc(-c3ccc(O)cc3)nc2)cc1 | 254% | 1.1µM* | 47 | -8% | 3.2µM* | -16%
COc1ccc(S(=O)(=O)N2CCC(C(=O)Nc3ccccc3N3CCCC3)CC2)cc1OC | 12µM* | nt | 1 | ? | nt | ?
COc1cc(C2c3cc(O)c(OC)cc3CC(C(=O)O)C2CO)ccc1O (stereo not drawn) | nt | ? | -14 | nt | 20%[46.1 µM] | -5%
COC(=O)C(Cc1ccccc1)NC(=O)CNC(=O)c1sc2ccccc2c1Cl (stereo not drawn) | 18% | ? | -25 | -2% | 7%[46.1 µM] | 9%
Cc1ccc(C)c(N2CCN(S(=O)(=O)c3c(C)noc3/C=C/N(C)C)CC2)c1 | 136% | 13µM* | -10 | ? | ? | ?
CCN1C(=O)c2ccccc2Sc2ccc(C(=O)O)cc21 | 8% | 8%[46.1 µM] | 34 | nt | 6%[46.1 µM] | 8%
CC(=O)c1cccc(NC(=O)c2cccn2-c2nnc(N3CCCCC3)s2)c1 | nt | nt | 0 | nt | 12%[46.1 µM] | nt
COc1cc(Nc2ncc3c(n2)CCN(Cc2ccc(OC(C)C)c(OC)c2)C3)cc(OC)c1 | nt | nt | 27 | nt | 16%[46.1 µM] | nt
COc1ccc(CCNC(=O)c2ccc3c(c2)c(C)c(C)n3Cc2ccccc2)c(OC)c1OC | nt | nt | 0 | nt | -20%[46.1 µM] | nt
Nc1ncnc2c1ncn2[C@@H]1O[C@H](C(=O)N2CCC[C@@H]2C(=O)OCc2ccccc2)[C@@H](O)[C@H]1O | nt | nt | 2 | nt | nt | nt
CCOC(=O)C1C(c2cccc(Cl)c2Cl)NC(=O)NC1(O)C(F)(F)F (stereo not drawn) | -20% | ? | 6 | 16% | 1% | 2%
COc1ccccc1NC(=O)Nc1nc(CC(=O)N2CCN(c3ccccc3)CC2)cs1 | ? | 7%[46.1 µM] | -6 | 12µM* | ? | 13µM*
O=[N+]([O-])c1cccc(-c2ccc(C(=S)N3CCN(c4ccc(F)cc4)CC3)o2)c1 | -10% | ? | -24 | -15% | 17% | ?
O=C(COc1coc(CN2CCN(c3ccccc3)CC2)cc1=O)NC1CCCCC1 | ? | -2% | -24 | 12µM* | -35% | 1%
CCCCCCNC(=O)n1cc(F)c(=O)[nH]c1=O | 2.1µM* | nt | nt | 4.3µM* | nt | nt
Cc1ccccc1CNC(=O)Cn1cc2c(n1)-c1c(oc(C(=O)N3CCCC3)c1C)CC2 | nt | nt | -22 | nt | ? | nt
CCCC(C(=O)NC1CCCC1)N(Cc1ccc2c(c1)OCO2)C(=O)c1snc(C(N)=O)c1N (stereo not drawn) | 9.3µM* | ? | ? | nt | 12% | -14%
CCOc1ccc(S(=O)(=O)Nc2nc3ccccc3nc2Cl)cc1 | 25% | nt | -34 | 24% | nt | -9%
Cc1ccccc1CCNC(=O)C1CCN(S(=O)(=O)c2ccc3c(ccn3C)c2)CC1 | nt | nt | 13 | nt | -18%[46.1 µM] | nt
CN(C(=O)CSc1nncn2c1cc1occc12)c1ccccc1 | nt | nt | -98* | nt | 6%[46.1 µM] | nt
SMILES | Pf growth 96h | MARV entry inh | HCMV antiviral | Pf growth 48h | LASV entry inh | HCV inh
CN(C)S(=O)(=O)c1ccc(NC(=O)/C=C/c2ccccc2Cl)cc1 | ? | ? | ? | ? | -20% | 8.9µM*
CCN(CC)C(=O)c1sc(NC(=O)c2nc3ncccn3n2)c(C(=O)OC)c1C | nt | -23%[46.1 µM] | -15 | nt | 5%[46.1 µM] | nt
Cc1cc(Cl)ccc1NC(=S)NCCCO | 227% | -4% | -30 | 0% | 0% | 2%
COCCNC(=O)CCc1c(C)nc2c(-c3ccc(F)cc3)c(C)nn2c1C | 13µM* | 14%[46.1 µM] | 9 | nt | -13%[46.1 µM] | -10%
CCOc1ccc(S(=O)(=O)/N=C(/Nc2ccc(S(N)(=O)=O)cc2)c2ccccc2)cc1 | nt | nt | -103* | nt | nt | -14%
C=CCNC(=S)N/N=C/c1ccc(-c2ccc(OC)cc2)o1 | ? | ? | 13 | 5.2µM* | 1.8µM* | ?
CSc1cccc(N2CC(C(=O)Nc3cccc(S(=O)(=O)N4CCCC4)c3)CC2=O)c1 (stereo not drawn) | ? | ? | -35 | -22% | 0% | ?
CN(CC(=O)Nc1cccc(Cl)c1)S(=O)(=O)c1ccc2[nH]c3c(c2c1)CCCC3 | nt | nt | -19 | nt | -13%[46.1 µM] | nt
Cc1nn(CC(=O)N2c3ccccc3NC(=O)C2(C)C)c(C)c1[N+](=O)[O-] | ? | nt | -82* | 3% | nt | 9%
NC(=O)c1cccc(Nc2nc(C(N)COCc3ccccc3)cs2)n1 (stereo not drawn) | nt | nt | -20 | nt | nt | nt
CCCCOCCCNC(=O)C[C@@H]1C[C@@]2(C(=O)OC)CC(C)(C)CC=C2N(Cc2ccco2)C1=O | nt | nt | -31 | nt | nt | nt
O=C(N/C(=C\c1ccccc1)C(=O)N1CCOCC1)c1cccc(Br)c1 | 7.4µM* | -30% | 4 | ? | 8% | ?
Cn1cc(CNC(=O)c2cc(-c3ccccc3)nc3ccc(Br)cc23)cn1 | ? | 17% | -14 | 13µM* | 14% | ?
COc1ccc(/C=C/C(=O)NCc2cn(C)nc2C)cc1COc1ccc(Br)cc1 | ? | -20% | -18 | 3.7µM* | -2% | ?

Bioassay records: PubChem, National Center for Advancing Translational Sciences (NCATS)
